Experiment [1] deals with Rap guanine nucleotide exchange factor 3 (Homo sapiens) (UniProt O95398). Kind of experiment: Confirmatory qHTS for antagonist of cAMP-regulated guanine nucleotide exchange factor 3 (EPAC1) (AID 1645880). Also: nearly all actives have a fitted effect of over 55% in size. Also: potency is read from the fitted curve at half-maximal effect.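 As to activity, negative = inhibition: plate controls were DMSO only for no effect and full effect of the ATA control for full effect.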 The settings on record: EPAC1 Rap1B-BODIPY-GDP exchange, fluorescence; activity, negative = inhibition: at 115 µM (top of the series). Put shortly:
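Released BODIPY-GDP fluoresces less than Rap1-bound BODIPY-GDP; the signal is followed at 480/540 nm at 5-min intervals over 30 min, after 5 min at room temperature. Reactions contain 100 nM EPAC1, 250 nM RAP1B-BODIPY-GDP and 50 uM GDP; results are normalized to ATA and DMSO.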
Background: qHTS replaces the single test concentration by a dilution series.

For experiment [2] the target is unchanged. Kind of experiment: Confirmatory qHTS for agonist of cAMP-regulated guanine nucleotide exchange factor 3 (EPAC1) (AID 1645881).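 Also: EPAC1 catalysed release of BODIPY-GDP from Rap1B seen as fluorescence loss; 100% = effect of cAMP agonist control; nearly all actives have a fitted effect of over 75% in size.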
The target in experiment [3] is Rap guanine nucleotide exchange factor 4 (Homo sapiens) (UniProt Q8WZA2). The experiment is described as follows: Confirmatory qHTS for agonist of cAMP-regulated guanine nucleotide exchange factor 4 (EPAC2) (AID 1645884).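 Also: nucleotide exchange releases bodipy-GDP from Rap1 and this lowers its fluorescence; % is scaled to controls: 0 for no effect and ±100 for the full control effect; nearly all actives have a fitted effect of over 65% in size.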
Experiment [4] shares this target. The experiment is described as follows: Confirmatory qHTS for antagonist of cAMP-regulated guanine nucleotide exchange factor 4 (EPAC2) (AID 1645885). Also: nearly all actives have a fitted effect of over 25% in size. As to activity change, negative = inhibition: % is scaled to controls: 0 for no effect and ±100 for the full control effect.
Experiment [5] deals with Rap guanine nucleotide exchange factor 3 (Homo sapiens) (UniProt O95398). Kind of experiment: Counterscreen qHTS for antagonist of cAMP-regulated guanine nucleotide exchange factor 3 (EPAC1) (AID 1645888). Also: % of control where 0% means no effect. The method, boiled down: (§1)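 Rap1B–BODIPY-GDP (250 nM) with 50 uM GDP; compounds pin-transferred to 9.74 nM–152 uM final (activator) or from 7.32 nM upwards (inhibitor). Fluorescence Ex/Em 480/540 nm read at 5 and 30 min, then after adding cAMP or buffer, at room temperature.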
On the technique in general: The purpose of a counterscreen is to sort out artefacts and off-target activity.

Experiment [6] has the same target. Kind of experiment: Counterscreen qHTS for agonist of cAMP-regulated guanine nucleotide exchange factor 3 (EPAC1) (AID 1645889). Also: % of control where 0% means no effect; nearly all actives have a fitted effect of over 40% in size. The method, boiled down:
as §1

A short description of experiment [7]: AP1 Signaling Pathway (AID 357; active = well fitted curve in either direction with a large enough effect, not every such curve was filed as active;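 also: ME-180 reporter cells stimulated with EGF at its EC50 level; % is scaled to controls: 0 for no effect and ±100 for the full control effect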). The settings on record: ME-180 (cervical carcinoma) AP-1-bla reporter, EGF-induced, beta-lactamase ratio, 5 h; at 7.69 µM (top of the series) unless noted. The method, boiled down: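 AP-1-bla ME-180 cells, Opti-MEM + 0.5% dialyzed FBS, plated overnight 37 °C. Cpd titration + EC50 EGF, 5 h 37 °C. CCF4 2.5 h RT; ex 405, em 460/530 ratio → %activity, AC50.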

Experiment [8] in a line: NFAT Signaling Pathway (AID 444; active = well fitted curve in either direction with a large enough effect, not every such curve was filed as active;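 also: carbachol stimulus at about its EC50 of 1 µM final; % is scaled to controls: 0 for no effect and ±100 for the full control effect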). The following applies: Jurkat NFAT-bla M1, carbachol, beta-lactamase ratio, 5 h; at 7.69 µM (top of the series) unless noted. Put shortly:
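Jurkat cells with NFAT-driven β-lactamase reporter and co-expressed M1 receptor, stimulated with carbachol (final 1 uM, ~EC50), compound titration, 5 h at 37 °C. CCF4 loaded 1 h at RT; 460/530 nm ratio gave %activity and AC50.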

A short description of experiment [9]: Stat Signaling Pathway (AID 446; active = well fitted curve in either direction with a large enough effect, not every such curve was filed as active;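 also: ME-180 cervical cancer cells given 40 pM IL-6 alongside compound; SIE-controlled beta-lactamase reporter measured as 460/530 nm FRET emission ratio; % is scaled to controls: 0 for no effect and ±100 for the full control effect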). Put shortly:
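Overnight-plated ME-180 cells bearing a STAT Inducible Element beta-lactamase reporter; 5 h co-exposure to compound and 40 pM IL-6; values normalized to 300 pM IL-6 and 125 nM JAK inhibitor controls.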

Experiment [10] addresses Glucocorticoid receptor (Homo sapiens) (UniProt P04150). The experiment is described as follows: GR-GFP Redistribution (AID 450;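 active = compounds whose dose series gives a full or clear partial fitted curve of increased nuclear translocation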; also: potency is read from the fitted curve at half-maximal effect). The following applies: U2OS GR-GFP nuclear translocation, laser cytometry, 2 h.

Unmarked numbers belong to inactive results. Inconclusive results are not listed. The source made the active and inactive calls. Unless noted, calls follow the shape of the dose curve; as a rule, active = well fitted curve in the direction sought with a large enough effect; inconclusive = small, poorly fitted or top-dose-only effect, or another doubt; inactive = no such curve, though single readings can be large; an effect the other way counts as inactive or inconclusive.

Rap guanine nucleotide exchange factor 3 (Homo sapiens), sequence (O95398 whole entry, looked up): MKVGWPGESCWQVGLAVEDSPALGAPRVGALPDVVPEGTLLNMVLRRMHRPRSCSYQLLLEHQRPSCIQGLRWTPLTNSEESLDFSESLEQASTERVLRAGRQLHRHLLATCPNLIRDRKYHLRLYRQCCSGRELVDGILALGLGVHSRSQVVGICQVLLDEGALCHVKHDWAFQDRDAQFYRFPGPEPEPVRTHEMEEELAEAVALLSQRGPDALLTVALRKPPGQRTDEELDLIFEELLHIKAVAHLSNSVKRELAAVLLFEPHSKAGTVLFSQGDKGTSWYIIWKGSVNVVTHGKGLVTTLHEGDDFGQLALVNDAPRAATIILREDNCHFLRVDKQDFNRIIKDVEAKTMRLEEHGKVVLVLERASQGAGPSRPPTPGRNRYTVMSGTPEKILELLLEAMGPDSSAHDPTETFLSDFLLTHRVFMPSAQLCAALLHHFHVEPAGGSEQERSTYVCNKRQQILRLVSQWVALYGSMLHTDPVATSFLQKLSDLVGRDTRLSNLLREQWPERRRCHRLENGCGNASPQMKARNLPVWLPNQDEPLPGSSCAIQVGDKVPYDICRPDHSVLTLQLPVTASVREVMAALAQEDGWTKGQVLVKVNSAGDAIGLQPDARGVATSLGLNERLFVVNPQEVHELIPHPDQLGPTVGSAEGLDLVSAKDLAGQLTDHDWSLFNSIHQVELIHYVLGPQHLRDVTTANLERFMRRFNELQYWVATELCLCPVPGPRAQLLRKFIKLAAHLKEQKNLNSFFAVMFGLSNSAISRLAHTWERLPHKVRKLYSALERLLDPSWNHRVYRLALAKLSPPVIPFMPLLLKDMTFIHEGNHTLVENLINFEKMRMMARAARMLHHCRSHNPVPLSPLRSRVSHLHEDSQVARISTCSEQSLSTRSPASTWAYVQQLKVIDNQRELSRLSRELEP
Rap guanine nucleotide exchange factor 4 (Homo sapiens), sequence (Q8WZA2 whole entry, looked up): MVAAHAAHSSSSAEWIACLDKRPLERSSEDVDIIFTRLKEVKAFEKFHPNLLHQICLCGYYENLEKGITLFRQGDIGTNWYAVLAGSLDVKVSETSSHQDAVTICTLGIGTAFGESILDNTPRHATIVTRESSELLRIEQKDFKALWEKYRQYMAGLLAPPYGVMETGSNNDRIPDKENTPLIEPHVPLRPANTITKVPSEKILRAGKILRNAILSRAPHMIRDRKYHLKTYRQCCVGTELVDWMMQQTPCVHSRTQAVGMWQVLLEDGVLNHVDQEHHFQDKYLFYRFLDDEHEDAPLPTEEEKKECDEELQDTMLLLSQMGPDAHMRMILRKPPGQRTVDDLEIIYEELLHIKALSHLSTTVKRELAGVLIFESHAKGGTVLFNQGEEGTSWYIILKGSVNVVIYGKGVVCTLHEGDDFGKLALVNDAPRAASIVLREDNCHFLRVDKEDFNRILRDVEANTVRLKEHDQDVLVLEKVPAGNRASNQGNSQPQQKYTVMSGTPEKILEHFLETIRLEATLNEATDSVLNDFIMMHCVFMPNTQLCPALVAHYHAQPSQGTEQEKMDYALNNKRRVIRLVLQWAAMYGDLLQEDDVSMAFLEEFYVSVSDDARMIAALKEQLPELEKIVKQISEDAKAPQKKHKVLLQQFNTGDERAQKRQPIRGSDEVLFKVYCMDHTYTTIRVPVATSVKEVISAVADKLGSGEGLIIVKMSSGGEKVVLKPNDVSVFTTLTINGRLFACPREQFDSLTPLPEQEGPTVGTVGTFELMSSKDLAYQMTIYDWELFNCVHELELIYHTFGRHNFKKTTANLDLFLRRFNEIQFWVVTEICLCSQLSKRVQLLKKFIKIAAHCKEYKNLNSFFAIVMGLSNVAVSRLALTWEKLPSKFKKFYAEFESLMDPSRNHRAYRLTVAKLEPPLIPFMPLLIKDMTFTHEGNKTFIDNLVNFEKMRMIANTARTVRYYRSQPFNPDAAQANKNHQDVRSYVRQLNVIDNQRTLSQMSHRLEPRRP
Glucocorticoid receptor (Homo sapiens), sequence (P04150 whole entry, looked up): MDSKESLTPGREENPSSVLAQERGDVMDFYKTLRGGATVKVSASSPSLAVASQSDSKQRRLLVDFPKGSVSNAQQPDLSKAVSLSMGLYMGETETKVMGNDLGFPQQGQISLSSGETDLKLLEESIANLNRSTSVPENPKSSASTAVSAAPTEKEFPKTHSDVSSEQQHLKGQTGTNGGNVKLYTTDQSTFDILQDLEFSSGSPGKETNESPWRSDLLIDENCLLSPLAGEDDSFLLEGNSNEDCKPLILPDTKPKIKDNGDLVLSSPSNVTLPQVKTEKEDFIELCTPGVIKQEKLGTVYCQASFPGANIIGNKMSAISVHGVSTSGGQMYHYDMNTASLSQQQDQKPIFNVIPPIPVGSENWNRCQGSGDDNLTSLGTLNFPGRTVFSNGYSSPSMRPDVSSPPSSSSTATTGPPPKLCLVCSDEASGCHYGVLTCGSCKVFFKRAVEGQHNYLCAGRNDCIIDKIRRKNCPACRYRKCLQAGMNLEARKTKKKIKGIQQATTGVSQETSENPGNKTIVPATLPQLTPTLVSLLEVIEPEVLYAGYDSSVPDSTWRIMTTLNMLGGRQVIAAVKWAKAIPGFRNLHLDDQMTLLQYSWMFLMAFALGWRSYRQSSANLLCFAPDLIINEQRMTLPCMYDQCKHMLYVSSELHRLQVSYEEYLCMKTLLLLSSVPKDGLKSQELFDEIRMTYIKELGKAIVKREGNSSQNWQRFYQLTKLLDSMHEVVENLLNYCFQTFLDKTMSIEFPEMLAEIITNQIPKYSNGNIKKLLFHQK

`CC(=O)NNC(=O)c1sc(=S)n2c1[nH]c(=O)c1sccc12`: the Potency in experiment [1] is 37.9 µM (active). Besides, the Potency result in experiment [2], in experiment [3], in experiment [4], in experiment [5] and in experiment [6] was “inactive” in each case.

Take `COc1ccccc1N1CCN(S(=O)(=O)c2ccc3c(c2)NC(=O)C(C)C(=O)N3)CC1` (centres undefined): the Potency result in experiment [1], in experiment [2], in experiment [3], in [4], in [5] and in experiment [6] was “inactive” throughout.

In the case of `COc1ccc(-c2nc(C)ncc2-c2ccccc2)c(O)c1`, the Potency result in experiment [1], in [2] and in experiment [4] was “inactive” in each case. Further, the activation was -0.293% [at 17.1 µM, percent relative to cAMP agonist control] in experiment [3] and -4.43% [at 30.8 µM] in experiment [6]. In addition, in experiment [5], the activity change, negative = inhibition was -10.8% [at 30.8 µM].

Consider `O=C(O)CC1Sc2nc3ccccc3n2C1=O` (centres undefined), for which the activity change, negative = inhibition in [7] was 12.1% [at 17.2 µM]; in experiment [8] it was 6.71% [at 17.2 µM]; in experiment [5], -7.87% [at 30.8 µM]. For the same compound, in experiment [9], the call was inactive. Moreover, the Potency in experiment [10] is over 20.6 µM. For the same compound, the Potency result in experiment [1], in experiment [2] and in experiment [4] was “inactive” in each case. The activation in [3] was 10.5% [at 17.1 µM, percent relative to cAMP agonist control]; in experiment [6] it was 12.5% [at 30.8 µM].

With `CCc1nnc(NC(=O)c2ccc(-c3cccc(C(F)(F)F)c3)o2)s1`, the Potency result in experiment [1], in [2] and in experiment [4] was “inactive” throughout. Further, the activation in experiment [3] is 4.04% [at 17.1 µM, percent relative to cAMP agonist control]; in [6], 26.6% [at 30.8 µM]. The activity change, negative = inhibition in [5] was 7.54% [at 30.8 µM].

Turning to `Cc1ccc(SCc2nnc(N)s2)cc1`, the activity change, negative = inhibition was 14.2% [at 17.2 µM] in [7], -2.66% [at 17.2 µM] in [8] and 3.94% [at 30.8 µM] in experiment [5]. Besides, the compound was classed as inactive in experiment [9]. Besides, the Potency in experiment [10] was over 20.6 µM. For the same compound, the Potency result in [1], in experiment [2] and in [4] was “inactive” in each case. Moreover, the activation in experiment [3] was 8.48% [at 17.1 µM, percent relative to cAMP agonist control]; in [6], 7.74% [at 30.8 µM].

`O=C(C1CCN(S(=O)(=O)N2CCOCC2)CC1)N1CCN(c2ccccc2)CC1`: the Potency entry in [1], in experiment [2], in experiment [3], in experiment [4], in [5] and in experiment [6] was “inactive” in each case.

For the compound `CC(C)c1nn2c(=O)cc(COC(=O)c3cccc(NC(=O)c4cccs4)c3)nc2s1`, the Potency entry in experiment [1], in [2], in [3], in experiment [4], in experiment [5] and in experiment [6] was “inactive” each time.

Turning to `COCCCn1c(=N)c(C(=O)NCc2cccnc2)cc2c(=O)n3cccc(C)c3nc21`, the Potency result in [1], in experiment [2], in [3], in experiment [5] and in experiment [6] was “inactive” throughout. Also, in experiment [4], the outcome was “inactive [at 12.7 µM]”.

Take `Cc1csc2nc(CNS(=O)(=O)c3ccc4c(c3)CCCC4)cn12`: the Potency entry in [1], in experiment [2] and in experiment [4] was “inactive” throughout. For the same compound, the activation was -3.4% [at 17.1 µM, percent relative to cAMP agonist control] in [3] and -8.72% [at 30.8 µM] in experiment [6]. Also, in [5], the activity change, negative = inhibition was -30.8% [at 30.8 µM].

Turning to `COc1ccc(Cl)cc1NC(=O)CN1CCc2ccccc21`, the Potency result in [1], in experiment [2] and in experiment [4] was “inactive” throughout. Also, the activation in experiment [3] was 2.78% [at 17.1 µM, percent relative to cAMP agonist control]; in [6], 14.8% [at 30.8 µM]. In addition, the activity change, negative = inhibition in experiment [5] is -6.37% [at 30.8 µM].

For the origin of these results see PubChem BioAssay (NCATS).
